PMC8384837, “Expanding the binding specificity for RNA recognition by a PUF domain”

Experiments:
Assay in all cases: yeast three-hybrid, YBZ-1, SC-Leu-His + 0.5 mM 3-AT, 4 days
Conditions in all cases: tags: N-Gal4 AD-HA kept; label: inside an RPR1-promoter hybrid RNA with tandem MS2 sites; ssRNA
[1] = target: PUM1 PUF domain R5-NSR (Homo sapiens, UniProt Q14671 828-1176, C1007N;R1008S;Q1011R)
Procedure, shortened: (§1)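 Pumilio-1 PUF domain libraries, randomized at the three base-contacting residues of each repeat, were co-expressed with matching RNA elements from a centromeric plasmid in strain YBZ-1, which carries a LexA–MS2 coat fusion and a HIS3 reporter. Transformants grew for four days on SC-Leu (input) or on SC-Leu-His + 0.5 mM 3-AT (selection), and the repeat regions were PCR-amplified and Illumina-sequenced. The interaction score is the log change in variant frequency from input to selection. That logarithm is base 2, with a pseudocount of 1 where a variant was absent.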

[2] = target: PUM1 PUF domain R5-RHR (Homo sapiens, UniProt Q14671 828-1176, C1007R;R1008H;Q1011R)
Procedure, shortened: as §1

[3] = target: PUM1 PUF domain R7-RCN (Homo sapiens, UniProt Q14671 828-1176, S1079R;N1080C;E1083N)
Procedure, shortened: as §1

[4] = target: PUM1 PUF domain R1-RRM (Homo sapiens, UniProt Q14671 828-1176, S863R;Q867M)
Procedure, shortened: as §1

GGCUAGAACUAGUGGAUCCCCCGGCGCCCGGCGGCUCGAGCCCGGGUAAGUGUUAAUAGUCUGCAUGCCGCCGGGCGCCAUGCCUGCAGGUCGACUCUAGAAAACAUG
binding signal [1]: 4.06 log2 enrichment (interaction score) | binding signal [2]: 4.52 log2 enrichment (interaction score)

GGCUAGAACUAGUGGAUCCCCCGGCGCCCGGCGGCUCGAGCCCGGGUAAGUGUCAAUAGUCUGCAUGCCGCCGGGCGCCAUGCCUGCAGGUCGACUCUAGAAAACAUG
binding signal [1]: 4.06 log2 enrichment (interaction score)

GGCUAGAACUAGUGGAUCCCCCGGCGCCCGGCGGCUCGAGCCCGGGUAAGUCUAAAUAGUCUGCAUGCCGCCGGGCGCCAUGCCUGCAGGUCGACUCUAGAAAACAUG
binding signal [3]: 2.67 log2 enrichment (interaction score)

GGCUAGAACUAGUGGAUCCCCCGGCGCCCGGCGGCUCGAGCCCGGGUAAGUGUAAAUCGUCUGCAUGCCGCCGGGCGCCAUGCCUGCAGGUCGACUCUAGAAAACAUG
binding signal [4]: 2.95 log2 enrichment (interaction score)

GGCUAGAACUAGUGGAUCCCCCGGCGCCCGGCGGCUCGAGCCCGGGUAAGUGUAAAUUGUCUGCAUGCCGCCGGGCGCCAUGCCUGCAGGUCGACUCUAGAAAACAUG
binding signal [4]: 1.41 log2 enrichment (interaction score)
